High-throughput results (PubChem BioAssay)
ST2 inh: inhibitors of human ST2 (IL1RL1) binding to IL-33 | AID 1259354 | 2.3% of 78,000 active | inhibition, % for hits at 17 µM | AlphaLISA ST2-Fc/biotin-IL-33 interaction, 1 h | Q01638; in the data active = inhibition above about 30%
Target sequence (Q01638 whole entry, looked up): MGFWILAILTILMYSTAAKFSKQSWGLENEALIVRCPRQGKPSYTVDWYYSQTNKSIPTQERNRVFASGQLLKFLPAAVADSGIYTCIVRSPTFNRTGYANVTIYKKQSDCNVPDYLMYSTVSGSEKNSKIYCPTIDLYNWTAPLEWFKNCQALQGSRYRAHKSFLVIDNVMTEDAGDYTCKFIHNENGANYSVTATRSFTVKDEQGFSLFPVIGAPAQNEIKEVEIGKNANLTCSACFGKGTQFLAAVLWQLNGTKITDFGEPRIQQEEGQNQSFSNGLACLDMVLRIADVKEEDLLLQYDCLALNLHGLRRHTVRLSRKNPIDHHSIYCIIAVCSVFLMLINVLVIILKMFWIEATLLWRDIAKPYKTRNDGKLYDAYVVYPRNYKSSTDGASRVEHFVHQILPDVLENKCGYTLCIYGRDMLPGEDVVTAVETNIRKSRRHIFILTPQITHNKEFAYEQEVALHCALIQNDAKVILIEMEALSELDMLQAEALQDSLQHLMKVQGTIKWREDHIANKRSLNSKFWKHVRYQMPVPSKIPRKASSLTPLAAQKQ
Active calls of the source: *; i = inactive. This is one part of a sample in which hits are shown more often than they occur.

SMILES	ST2 inh
O=c1/c(=C\c2cccc([N+](=O)[O-])c2)sc2nc3ccccc3n12	i
O=C(N[C@H]1CO[C@H]2[C@@H]1OC[C@@H]2n1nnnc1Oc1cccc(N2CCOCC2)c1)c1ccco1	i
O=C(NCCCN1CCCC1)c1cccn1-c1nnc(N2CCCCC2)s1	i
Cc1cccc(CSC2=NCCN2C(=O)c2ccc(S(=O)(=O)N3CCCC3)cc2)c1	i
Cc1cccc2[nH]c(-c3ccc(NC(=O)c4ccc(N)cc4)cc3)nc12	i
N#Cc1c(N)sc2c1CCCC2	31%*
COc1ccc(CN2C[C@H](O)C[C@H]2c2nc(-c3ccc(F)cc3)no2)c(OC)c1OC	47%*
COc1ccc(C(CC(=O)N2CCN(c3cnccn3)CC2)c2ccccc2)cc1 (stereo not given)	i
COc1cccc(N2C(=O)c3ccc(-c4nc5ccccc5c(=O)o4)cc3C2=O)c1	i
Cc1nn(CC(=O)Nc2ccc3nc(N4CCN(C)CC4)cc(C)c3c2)c(C)c1[N+](=O)[O-]	i
O=C(Nc1ncc(Cc2ccc(F)cc2)s1)c1ccc(Br)cc1	i
Cc1ccc(-c2csc(/C(C#N)=C\c3ccc(C)o3)n2)cc1	51%*
O=C1c2ccccc2CN1c1ccc(OC(F)(F)F)cc1	i
CC1CCCCC1NS(=O)(=O)c1cccc2cccnc12 (stereo not given)	i
Cc1ccc(Cl)cc1NC(=O)CN1CCN(Cc2cccc(Cl)c2)S1(=O)=O	i
CC(=O)Oc1ccc(-c2nc3ccc(Cl)cc3c(=O)o2)cc1	i
COc1ccc(C(=O)Nc2ccc([N+](=O)[O-])cc2)cc1	i
O=[N+]([O-])c1ccc(S(=O)(=O)n2nnc3ccccc32)cc1	i
COc1ccccc1NCN1C(=O)C2CCC(C)CC2C1=O (stereo not given)	i
Nc1c(Br)cc(O)c2c1C(=O)c1ccccc1C2=O	68%*
CC(C)c1ccccc1NS(=O)(=O)c1ccc(F)cc1	i
COc1cc(OC)c(CN2CCN(c3ccccc3F)CC2)cc1Br	36%*
COc1cccc(NC(=O)NC[C@H]2O[C@@H](CO)[C@@H](O)[C@H]2N2CCN(c3ccccn3)CC2)c1	36%*
COc1ccc(N=Cc2cc(Br)cc(Cl)c2O)cc1	i
Cc1noc([C@@H]2C[C@H](NC(=O)c3ccc(F)cc3)CN2C)n1	40%*
SMILES	ST2 inh
O=C(COC(=O)c1cccc(Br)c1)c1ccc(Br)cc1	i
COc1ccccc1NC(=O)C(Cc1ccccc1)N1C(=O)c2ccccc2C1=O (stereo not given)	i
CCOC(=O)C1=C(C)NC2=C(C(=O)CCC2)C1c1cc(Br)c(O)c(OCC)c1 (stereo not given)	i
CN(CC(=O)NCc1ccccn1)S(=O)(=O)c1ccc2c(c1)CCC(=O)N2	i
COC(=O)c1ccc(N2C(=O)C3C4CC(C(Br)C4Br)C3C2=O)cc1 (stereo not given)	i
Cc1cc(C)n(CCCNC(=O)c2nc3ccccc3[nH]c2=O)n1	i
CC(=O)Nc1sc2c(c1C#N)CCC2	i
Cc1nc(Cl)c2cc(-c3ccccc3)sc2n1	i
COc1ccc(C(=O)Nc2ccc(C(C)C)cc2)cc1OC	i
CC(NS(=O)(=O)c1ccc(Cl)cc1)C(c1cccs1)N1CCN(c2ccccc2)CC1 (stereo not given)	i
COc1ccc(-c2nc(-c3cccc([N+](=O)[O-])c3)no2)cc1	i
O=C(c1ccccc1)N1Cc2[nH]cnc2C[C@H]1c1nc(-c2ccc3ccccc3c2)no1	i
O=C1c2ccccc2C(=O)N1CN(C(=O)c1ccccc1)c1ccc(Br)cc1	i
COc1cc(C(=O)N2CCCN(C)C3(CCN(C)CC3)C2)nc(OC)n1	33%*
CCOC(=O)c1c(NC(=O)c2nc3ccccc3s2)sc(C)c1C	i
O=C1N(Cc2cccc(Cl)c2)C[C@@H]2C[C@@H](c3ccc4nsnc4c3)N3CCC[C@@]123	40%*
CC1(C(=O)NC2CCCCC2)CCC(=O)N1Cc1ccco1 (stereo not given)	i
CC(=O)NC1c2ccccc2Oc2ccccc21	i
COc1ccc2cc(C3CN(Cc4nc(C)cc(C)n4)CCO3)ccc2c1 (stereo not given)	i
CCCCn1c(=O)c2c(nc3n2CCN3c2ccccc2)n(C)c1=O	i
COc1ccc2c(c1)C(C)=CC(C)(C)N2C(=O)CN1C(=O)C2CCCCC2C1=O (stereo not given)	i
CSc1ccc(-c2nc(CSCC(=O)NC3CCCCC3)c(C)o2)cc1	i
Cc1ccc(/C=c2\sc3nc(-c4ccc(OC(C)C)cc4)nn3c2=O)o1	i
CCOc1cc(C=C2C(=O)OC(C)(C(C)(C)C)OC2=O)cc(I)c1O (stereo not given)	i
CCc1nc(N2CCC(C)CC2)c(C#N)c2c1CCCC2	i
SMILES	ST2 inh
CCCc1nnc2sc(Cc3ccc(S(C)(=O)=O)cc3)nn12	i
COc1ccc(OCC(=O)O)cc1	i
COc1ccc(C2CC(c3ccccc3)=NN2C(=O)c2cc(OC)c(OC)c(OC)c2)cc1 (stereo not given)	i
COc1ccc2nc(Nc3nc(-c4ccccn4)cs3)sc2c1	i
COCCCNC(=O)c1cc2c(=O)n3cccc(C)c3nc2n1C	i
COc1ccccc1NC(=O)C1=C(C)Nc2nnnn2C1c1ccc(Br)cc1 (stereo not given)	i
CC1CCCN(CC(O)COc2ccc(C3CCCCC3)cc2)C1 (stereo not given)	i
Cc1ccnc(Nc2nc(-c3ccc(O)c(O)c3)cs2)c1	44%*
CN1C(=O)S/C(=C/c2ccccc2OCc2ccc(C(=O)O)cc2)C1=O	i
CN(Cc1ccccc1)Cc1nc(C(c2ccccc2)c2ccccc2)no1	i
COc1ccc(N(CC(=O)Nc2ccc(F)cc2)S(C)(=O)=O)cc1Cl	i
O=C(NCCCN1CCN(C2CCCCC2)CC1)C1CCCN1c1nnc(N2CCCC2=O)s1 (stereo not given)	i
CCCc1ccc(Oc2cn[nH]c2-c2ccc(O)c(C)c2O)cc1	i
CC1=NN(c2ccc(Br)cc2)C(=O)/C1=C/c1ccc(-c2ccc3c(c2)C(=O)OC3)o1	i
O=[N+]([O-])c1ccc(CN2C[C@H](O)C[C@H]2c2nc(-c3ccccc3)no2)cc1	i
CN(CCn1cccn1)c1nc(-c2cccnc2)nc2c1cnn2C	i
CCC(CC)C(=O)Nc1ccc(Nc2nc(C)cc(Nc3ccc(OC)cc3)n2)cc1	39%*
O=[N+]([O-])c1ccccc1N1CCN(S(=O)(=O)c2ccc(Cl)c(Cl)c2)CC1	30%*
CN(C)CCC(=O)c1ccc(O)cc1	i
Cc1cccc(C(=O)Nc2cccc(OCc3cc(=O)n4ccc(C)cc4n3)c2)c1	i
COc1cc(C2CC(=O)NC(SCC(N)=O)=C2C#N)ccc1O (stereo not given)	i
CSCC(=O)Nc1nc2c(s1)C[C@]1(C)CC[C@@H]3[C@H](OC(=O)[C@H]3C)[C@H]1[C@@H]2C	i
N#C/C(=C\Nc1ccccc1F)c1nc(-c2cc3cc([N+](=O)[O-])ccc3oc2=O)cs1	i
CCN(CC)S(=O)(=O)c1ccc(C)cc1	i
Cc1ccc2c(c1[N+](=O)[O-])C(=O)c1ccccc1C2=O	i
CC1(C)OC(=O)C(=Cc2ccc(I)o2)C(=O)O1	93%*
